In test [1] the target is Nuclear receptor coactivator 3 (Homo sapiens) (UniProt Q9Y6Q9). In words: SRC3 coactivator transcriptional activity inhibitors, confirmation, cell-based, luminescence, quadruplicate (AID 588792;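 active means mean inhibition over 43.08%, the solvent-only control mean plus 3 SD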;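 further: 0% = DMSO treated cells and 100% = gossypol at 36 µM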). The following applies: HEK293 GAL4-SRC3 luciferase reporter, at 3.6 µM, hits give high values. On the technique in general: A reporter such as luciferase makes a cellular process visible.

The subject of test [2] is transactivating tegument protein VP16 (Human herpesvirus 1), Gal4-VP16 luciferase reporter. Briefly: VP16 transactivation inhibitors, counter-screen for SRC3 inhibitor project, cell-based, luminescence, high throughput (AID 588794; in the data active means inhibition above about 30%). To be noted: mammalian cells, VP16-driven luciferase reporter luminescence; at 3.6 µM; hits give high values. (In general: A counterscreen serves to expose hits that act by an unwanted route or on another target.)

Test [3] deals with Nuclear receptor coactivator 1 (Homo sapiens) (UniProt Q15788). Briefly: SRC1 coactivator transcriptional activity inhibitors, confirmation, cell-based, luminescence, quadruplicate (AID 588820;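 active means mean inhibition above 46.68%, the untreated control wells mean plus 3 SD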;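 further: 0% = DMSO wells and 100% = gossypol 36 µM treated wells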). The following applies: HEK293 GAL4-SRC1 luciferase reporter, at 3.6 µM, hits give high values.
Test [4] in a line: VP16 transactivation inhibitors, counter-screen for SRC1 inhibitor project, cell-based, luminescence, high throughput (AID 588824; in the data active means inhibition above about 25%). To be noted: cell-based VP16 transactivation luciferase luminescence; at 3.6 µM; hits give high values.
A short description of test [5]: StAR promoter reporter inhibitors, counter-screen for LRH-1 inverse agonist project, cell-based, luminescence, high throughput (AID 651611; in the data active means inhibition above about 28%). To be noted: StAR promoter luciferase reporter counterscreen, at 3.6 µM, hits give high values.
In test [6] the target is Nuclear receptor subfamily 5 group A member 2 (Homo sapiens) (UniProt O00482). In words: LRH-1 (NR5A2) inverse agonists, retest, confirmation, cell-based, luminescence (AID 651613; in the data active means inhibition above about 42%;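 further: HEK293T cells co-transfected with LRH-1 and StAR promoter luciferase reporter; 0% = vehicle wells and 100% = parental cells lacking receptor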). To be noted: cell-based LRH-1 luciferase reporter, inverse agonism; at 3.6 µM; hits give high values.
Test [7] has as its target Steroidogenic factor 1 (Homo sapiens) (UniProt Q13285). Briefly: SF1 (NR5A1) inverse agonists, counter-screen for LRH-1 inverse agonist project, cell-based, luminescence, high throughput (AID 651614; in the data active means inhibition above about 44%;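 further: cells cotransfected with StAR promoter reporter and SF1 expression vector; 0% = vehicle on cells with receptor and 100% = vehicle on cells lacking receptor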). To be noted: cell-based SF1 luciferase reporter, at 3.6 µM, hits give high values.
Test [8] in a line: VP16 transactivation reporter inhibitors, counter-screen for LRH-1 inverse agonist project, cell-based, luminescence, high throughput (AID 651615). To be noted: Gal4-VP16 luciferase reporter cells, at 3.6 µM, hits give high values.
In test [9] the test system is transactivating tegument protein VP16 (Human herpesvirus 1). Briefly: VP16 transactivation reporter inhibitors, counter-screen for SRC2 inhibitor project, cell-based, luminescence, single concentration (AID 652007; in the data active means inhibition above about 36%). The following applies: cell-based VP16 transactivation luciferase reporter, at 8.9 µM, hits give high values.
The target in test [10] is Nuclear receptor coactivator 2 (Homo sapiens) (UniProt Q15596). In words: SRC2 coactivator transcriptional activity inhibitors, confirmation, cell-based, luminescence, HEK293, triplicate (AID 652008;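 active means mean inhibition above 46.5%, the solvent-only control mean plus 3 SD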;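 further: 0% = DMSO-treated cells and 100% = Gossypol at 36 µM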). The following applies: HEK293 GAL4-SRC2 luciferase reporter, at 8.9 µM, hits give high values.

A number with no mark means an inactive call. Active and inactive are the calls of the source. Unless noted, no stated cut-off is given here; in the data, active means inhibition above about 33%; inactive means the rest.

As usually defined, the inhibition is the change of the read-out against control, counted positive when it falls.

Sequence of Steroidogenic factor 1 (Homo sapiens) (Q13285 whole entry, looked up, the tested form may be a part): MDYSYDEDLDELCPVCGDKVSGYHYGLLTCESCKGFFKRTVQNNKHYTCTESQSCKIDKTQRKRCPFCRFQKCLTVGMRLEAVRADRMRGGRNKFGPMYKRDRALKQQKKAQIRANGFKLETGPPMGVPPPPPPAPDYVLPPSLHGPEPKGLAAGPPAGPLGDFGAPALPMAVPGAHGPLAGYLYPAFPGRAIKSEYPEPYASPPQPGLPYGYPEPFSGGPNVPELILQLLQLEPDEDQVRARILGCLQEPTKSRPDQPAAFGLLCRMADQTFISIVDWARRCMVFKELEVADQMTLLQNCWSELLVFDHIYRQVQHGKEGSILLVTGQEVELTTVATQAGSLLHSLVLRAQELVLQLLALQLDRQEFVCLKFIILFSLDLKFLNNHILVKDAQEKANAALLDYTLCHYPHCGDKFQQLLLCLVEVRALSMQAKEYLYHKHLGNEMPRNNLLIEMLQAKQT
Sequence of Nuclear receptor subfamily 5 group A member 2 (Homo sapiens) (O00482 whole entry, looked up): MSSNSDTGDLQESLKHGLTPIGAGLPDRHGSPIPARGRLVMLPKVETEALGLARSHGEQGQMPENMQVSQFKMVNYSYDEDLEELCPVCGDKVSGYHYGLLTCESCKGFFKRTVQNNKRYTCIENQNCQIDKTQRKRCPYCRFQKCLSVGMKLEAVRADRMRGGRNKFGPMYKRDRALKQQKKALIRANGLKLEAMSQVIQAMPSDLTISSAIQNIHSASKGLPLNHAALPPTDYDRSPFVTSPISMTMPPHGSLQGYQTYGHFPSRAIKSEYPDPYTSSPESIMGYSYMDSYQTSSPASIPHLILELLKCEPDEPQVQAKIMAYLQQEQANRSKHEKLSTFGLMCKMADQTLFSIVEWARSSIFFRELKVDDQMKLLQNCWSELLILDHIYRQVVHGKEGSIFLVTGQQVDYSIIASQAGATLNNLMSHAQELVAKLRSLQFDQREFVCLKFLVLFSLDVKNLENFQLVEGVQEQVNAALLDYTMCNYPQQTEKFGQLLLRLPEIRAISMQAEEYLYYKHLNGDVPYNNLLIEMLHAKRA
Sequence of Nuclear receptor coactivator 1 (Homo sapiens) (Q15788 whole entry, looked up, the tested form may be a part): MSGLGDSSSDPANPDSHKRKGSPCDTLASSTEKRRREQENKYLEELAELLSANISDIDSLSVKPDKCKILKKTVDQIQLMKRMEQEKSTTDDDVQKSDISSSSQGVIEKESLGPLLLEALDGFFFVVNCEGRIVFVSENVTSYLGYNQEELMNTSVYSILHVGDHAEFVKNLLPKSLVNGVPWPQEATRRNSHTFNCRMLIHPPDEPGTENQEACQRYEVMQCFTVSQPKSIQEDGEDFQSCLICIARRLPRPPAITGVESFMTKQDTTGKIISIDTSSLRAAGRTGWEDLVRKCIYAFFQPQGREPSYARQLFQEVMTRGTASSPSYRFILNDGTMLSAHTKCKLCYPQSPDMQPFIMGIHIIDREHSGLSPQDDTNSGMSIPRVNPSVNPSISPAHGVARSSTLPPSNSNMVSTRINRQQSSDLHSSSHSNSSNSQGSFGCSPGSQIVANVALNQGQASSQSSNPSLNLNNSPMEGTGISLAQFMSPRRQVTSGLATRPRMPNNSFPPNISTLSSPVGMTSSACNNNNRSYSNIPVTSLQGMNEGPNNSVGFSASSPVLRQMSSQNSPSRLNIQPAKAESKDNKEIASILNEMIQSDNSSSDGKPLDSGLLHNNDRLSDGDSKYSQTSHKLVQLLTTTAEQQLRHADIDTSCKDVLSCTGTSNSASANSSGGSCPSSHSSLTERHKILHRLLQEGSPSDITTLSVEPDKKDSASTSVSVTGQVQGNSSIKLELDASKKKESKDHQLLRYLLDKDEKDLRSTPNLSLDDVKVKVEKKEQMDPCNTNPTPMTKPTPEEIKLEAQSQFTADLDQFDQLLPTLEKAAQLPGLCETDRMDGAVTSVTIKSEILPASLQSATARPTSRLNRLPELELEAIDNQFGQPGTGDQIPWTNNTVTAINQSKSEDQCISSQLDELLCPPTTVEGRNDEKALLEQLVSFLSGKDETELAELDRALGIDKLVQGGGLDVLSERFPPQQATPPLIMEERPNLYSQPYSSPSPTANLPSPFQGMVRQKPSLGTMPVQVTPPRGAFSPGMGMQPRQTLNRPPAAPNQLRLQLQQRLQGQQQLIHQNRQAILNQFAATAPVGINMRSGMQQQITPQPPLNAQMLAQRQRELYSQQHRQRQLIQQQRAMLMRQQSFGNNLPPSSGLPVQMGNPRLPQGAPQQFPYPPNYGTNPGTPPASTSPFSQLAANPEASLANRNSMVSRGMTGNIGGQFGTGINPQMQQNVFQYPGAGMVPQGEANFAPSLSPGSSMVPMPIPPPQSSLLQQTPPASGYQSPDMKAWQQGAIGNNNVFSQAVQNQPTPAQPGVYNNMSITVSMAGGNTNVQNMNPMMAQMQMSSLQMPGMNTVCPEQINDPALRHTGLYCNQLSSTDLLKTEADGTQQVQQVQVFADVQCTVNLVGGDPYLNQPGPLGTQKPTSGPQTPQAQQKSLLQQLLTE
Sequence of Nuclear receptor coactivator 2 (Homo sapiens) (Q15596 whole entry, looked up, the tested form may be a part): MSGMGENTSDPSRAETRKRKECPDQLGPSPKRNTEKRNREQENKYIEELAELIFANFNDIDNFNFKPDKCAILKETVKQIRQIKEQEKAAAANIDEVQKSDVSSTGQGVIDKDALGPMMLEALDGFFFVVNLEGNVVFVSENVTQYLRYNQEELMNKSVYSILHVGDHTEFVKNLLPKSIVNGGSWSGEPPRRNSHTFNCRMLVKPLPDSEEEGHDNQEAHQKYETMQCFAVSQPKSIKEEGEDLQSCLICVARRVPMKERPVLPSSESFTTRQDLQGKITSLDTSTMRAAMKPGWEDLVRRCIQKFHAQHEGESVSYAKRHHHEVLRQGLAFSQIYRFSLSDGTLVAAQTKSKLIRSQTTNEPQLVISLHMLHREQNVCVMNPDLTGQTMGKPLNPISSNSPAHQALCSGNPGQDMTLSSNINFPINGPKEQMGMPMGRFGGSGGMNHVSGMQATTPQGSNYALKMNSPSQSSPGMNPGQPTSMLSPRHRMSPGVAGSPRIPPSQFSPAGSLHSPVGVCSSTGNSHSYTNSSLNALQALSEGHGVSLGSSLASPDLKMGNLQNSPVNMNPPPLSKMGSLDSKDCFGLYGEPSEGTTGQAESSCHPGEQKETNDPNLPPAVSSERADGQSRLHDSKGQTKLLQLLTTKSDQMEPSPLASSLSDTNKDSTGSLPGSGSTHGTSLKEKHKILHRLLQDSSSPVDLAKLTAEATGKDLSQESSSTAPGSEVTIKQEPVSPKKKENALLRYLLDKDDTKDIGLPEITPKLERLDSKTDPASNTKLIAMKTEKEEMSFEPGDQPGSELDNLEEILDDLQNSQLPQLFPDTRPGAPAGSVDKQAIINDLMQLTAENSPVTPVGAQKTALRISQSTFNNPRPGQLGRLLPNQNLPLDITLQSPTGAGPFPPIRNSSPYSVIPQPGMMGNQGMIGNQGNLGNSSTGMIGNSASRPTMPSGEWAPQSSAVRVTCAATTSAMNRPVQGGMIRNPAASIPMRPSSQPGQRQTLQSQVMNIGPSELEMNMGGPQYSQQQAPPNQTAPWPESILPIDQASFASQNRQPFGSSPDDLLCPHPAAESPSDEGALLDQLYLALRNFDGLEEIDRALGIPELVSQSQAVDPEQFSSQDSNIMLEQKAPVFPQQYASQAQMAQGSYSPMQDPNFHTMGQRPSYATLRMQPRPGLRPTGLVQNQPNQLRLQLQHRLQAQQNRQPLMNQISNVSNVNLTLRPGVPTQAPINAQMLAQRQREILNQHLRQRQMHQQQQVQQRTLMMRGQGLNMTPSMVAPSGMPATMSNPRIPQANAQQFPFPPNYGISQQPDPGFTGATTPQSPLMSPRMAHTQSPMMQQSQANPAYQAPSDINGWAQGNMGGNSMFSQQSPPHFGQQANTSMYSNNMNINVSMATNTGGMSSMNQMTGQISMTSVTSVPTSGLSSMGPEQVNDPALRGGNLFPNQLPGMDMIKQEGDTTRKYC

As to `C[C@H]1O[C@@H](OC2CC[C@]3(C=O)[C@H]4CC[C@]5(C)[C@@H](C6=CC(=O)OC6)CC[C@]5(O)[C@@H]4CC[C@]3(O)C2)CC2OC(C)(C)OC21` (some centres not stated), the inhibition in test [1] is 94.5% (active); in test [2] it was 85.3% (active); in [3], 65.8% (active); in test [4], 83.1% (active); in test [5] it was 97.6% (active); in [6], 111% (active). Also, the inhibition in test [7] is 99.5% (active); in test [8], 93.3% (active).
Turning to `C[C@H]1[C@@H](OS(=O)(=O)O)C[C@@H]2C[C@H]([C@@H](O)c3cc(=O)[nH]c(=O)[nH]3)NC3=NC[C@H]1N32`, the inhibition in [1] is 88.3% (active); in [2], 71% (active); in [3], 58% (active); in test [4] it was 70.5% (active); in test [5], 92.3% (active); in test [6], 107% (active). Moreover, the inhibition in test [7] is 95.2% (active); in test [8] it was 76.8% (active).
For `Cc1ccc(-c2cc(-c3ccc(C)cc3)[n+](-c3ccccc3)c(-c3ccc(C)cc3)c2)cc1`, the inhibition is 79.8% (active) in [1]; 82.6% (active) in [2]; 48.3% (active) in [3]; 80.6% (active) in test [4]; 84.5% (active) in test [5]; 111% (active) in test [6]. Further, the values for the inhibition in [7] and in [8] were 94.8% (active) and 95% (active), respectively.
On to `CC(=O)OC1(C)CC(C)C(=O)C(C(O)CC2CC(=O)NC(=O)C2)C1` (configuration not stated), for which the inhibition was 98% (active) in [1]; 96.7% (active) in test [2]; 93.5% (active) in test [3]; 95.6% (active) in test [4]; 94.8% (active) in test [5]; 110% (active) in test [6]. Moreover, the inhibition is 97.5% (active) in test [7], 95.8% (active) in test [8], 80.1% (active) in [9] and 71.5% (active) in test [10].
For `CN(C)c1ccc(/C=C/C=C/c2sc3ccccc3[n+]2C)cc1`, the inhibition is 22.8% in test [1]; 38.5% (active) in [2]; 27.4% in test [3]; 30.4% (active) in test [4]; 35.2% (active) in test [5]; 54.1% (active) in [6]. Further, the inhibition in test [7] was 63% (active); in test [8] it was 56.9% (active).
Turning to `CN(C)c1ccc(-[n+]2c(-c3ccccc3)cc(-c3ccccc3)cc2-c2ccccc2)cc1`, the inhibition in test [1] is 84.6% (active); in test [2] it was 86.2% (active); in test [3], 52.3% (active); in test [4], 83.5% (active); in test [5] it was 79.2% (active); in test [6], 107% (active). In addition, the results for the inhibition in test [7] and in test [8] were 91.6% (active) and 92% (active), respectively.
For `C[C@]12CCC3C(CCC4=CC(O)CC[C@@]43/C=N/O)C1(O)CCC2C1=CC(=O)OC1` (some centres not stated), the inhibition is 95.1% (active) in test [1]; 79.7% (active) in test [2]; 49.1% (active) in test [3]; 77.8% (active) in [4]; 94.8% (active) in test [5]; 108% (active) in test [6]. Besides, the inhibition in [7] is 97% (active); in test [8], 82.5% (active); in [9], 63.6% (active); in test [10] it was 11.4%.
In the case of `CC(=O)OC1CC2OC3C=C(C)CCC3(C)C1(C)C21CO1` (configuration not stated), the inhibition was 98.2% (active) in [1]; 95.5% (active) in test [2]; 94.2% (active) in [3]; 95.1% (active) in [4]; 95.2% (active) in test [5]; 111% (active) in test [6]. In addition, the inhibition in test [7] is 98% (active); in test [8] it was 96.8% (active); in test [9], 82.5% (active); in [10], 76.1% (active).
Take `CC(C)(C)c1cc(C=C(C#N)C#N)cc(C(C)(C)C)c1O`: the inhibition was 64.3% (active) in [1]; 82.4% (active) in [2]; 0.93% in test [3]; 81% (active) in test [4]; 80.2% (active) in [5]; 102% (active) in test [6]. Further, the inhibition was 91.4% (active) in [7] and 88.2% (active) in test [8].
For the compound `CC[n+]1c(-c2ccccc2)c2cc(N)ccc2c2ccc(N)cc21`, the inhibition in [1] was -43.8%; in test [2] it was 52.4% (active); in test [3] it was 40.9%; in [4], 41.4% (active); in [5] it was 68.7% (active); in test [6], 92.5% (active). The inhibition was 77.7% (active) in test [7] and 84.8% (active) in test [8].
In the case of `N#CC1c2ccccc2-n2nncc2CN1Cc1cc(Cl)cc(Cl)c1` (configuration not stated), the inhibition in test [1] was 92.8% (active); in [2], 84.7% (active); in [3], 79.7% (active); in test [4] it was 90.4% (active); in test [5] it was 90.5% (active); in test [6], 106% (active). For the same compound, the inhibition in [7] was 94.1% (active); in test [8], 94.3% (active); in test [9] it was 82.2% (active); in [10], 84.5% (active).
`CC(=O)OC1C(=O)OCC23CCC4(C)OC4C2OC2CC(OC(=O)C=CC=CC(=O)OCCC1C)C3(C)C21CO1` (configuration not stated): the inhibition in [1] was 98.1% (active); in [2] it was 96.5% (active); in test [3], 96.7% (active); in test [4], 96.3% (active); in [5], 96.8% (active); in [6], 110% (active). In addition, the inhibition in [7] is 98.6% (active); in [8], 95.3% (active).
For `O=[N+]([O-])c1ccc(N(CCO)CCO)c2c1no[n+]2[O-]`, the inhibition was 52.6% (active) in test [1]; 27.8% in test [2]; 29.1% in [3]; 14.5% in test [4]; 70.7% (active) in test [5]; 76.2% (active) in [6]. The inhibition is 74.4% (active) in test [7], 28.9% in test [8], 29.9% in test [9] and 56.3% (active) in test [10].
On to `CC1CC(C)CC(C)C(O)C(C#N)=CC=CCC(C2CCCC2C(=O)O)OC(=O)CC(O)C(C)C1` (configuration not stated), for which the inhibition in test [1] is 97.5% (active); in test [2] it was 95.6% (active); in test [3], 89.6% (active); in [4], 94.4% (active); in test [5] it was 95.8% (active); in [6], 110% (active). Also, the inhibition was 97.9% (active) in test [7], 98.7% (active) in test [8], 78.4% (active) in test [9] and 78.7% (active) in test [10].
Turning to `O=c1[nH]c2ccccc2n1C1CCN(C(c2cccc3ccccc23)c2nnnn2-c2ccc3c(c2)OCCO3)CC1` (configuration not stated), the inhibition in [1] was 33.8%; in test [2], 12.5%; in test [3], -29.6%; in test [4], 10.9%; in test [5] it was 57.5% (active); in [6], 27.6%. The values for the inhibition in test [7] and in [8] were 44% (active) and 27.7%, respectively.

The record behind these values is PubChem BioAssay.
